Records with an inconclusive call do not appear. Activity calls are given as the source filed them. Calls come from the whole dose curve; as a rule, active = well fitted curve in the direction sought with a large enough effect; inconclusive = small, poorly fitted or top-dose-only effect, or another doubt; inactive = no such curve, though single readings can be large; an effect the other way counts as inactive or inconclusive.
What was measured:
[1] = test system: HACAT; assay: qHTS assay to identify novel small-molecules to repurpose for Merkel cell carcinoma treatment (AID 1296009); details: MCC and control cell lines, CellTiter-Glo viability, 72 h; at 44.8 µM (top of the series) unless noted; note: nearly all actives have a fitted effect of over 60% in size
Procedure, shortened: (§1)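 Cell viability, measured as CellTiter-Glo luminescence, was normalized between DMSO and no-cell wells. The cells had been exposed to 8- or 11-point compound dilutions for 72 hr at 37 degree celsius.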

[2] = test system: NIH3T3; assay: as above; details: MCC and control cell lines, CellTiter-Glo viability, 72 h; at 44.8 µM (top of the series) unless noted
Procedure, shortened: as §1

[3] = test system: C33A; assay: Primary qHTS to identify gynecologic anti-cancer compounds using libraries of approved drugs and bioactive compounds (AID 1345084); details: Gynecologic cancer cell panel viability, ATPlite luminescence, 48 h; series mostly up to 57.5 µM; note: % is set by controls: 0 for no effect and ±100 for the full control effect; nearly all actives have a fitted effect of over 55% in size
Procedure, shortened: (§2)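 Cytotoxicity screen measuring ATP content by luciferase luminescence. Each compound is applied at five concentrations for 48 h at 37 C with 5% CO2.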

[4] = test system: CAOV3; assay: as above; details: Gynecologic cancer cell panel viability, ATPlite luminescence, 48 h; series mostly up to 57.5 µM
Procedure, shortened: as §2

[5] = test system: CASKI; assay: as above; details: Gynecologic cancer cell panel viability, ATPlite luminescence, 48 h; series mostly up to 57.5 µM
Procedure, shortened: as §2

[6] = test system: Es-2; assay: as above; details: Gynecologic cancer cell panel viability, ATPlite luminescence, 48 h; series mostly up to 57.5 µM
Procedure, shortened: as §2

[7] = test system: HeLa; assay: as above; details: Gynecologic cancer cell panel viability, ATPlite luminescence, 48 h; series mostly up to 57.5 µM
Procedure, shortened: as §2

[8] = test system: Hek293T; assay: as above; details: Gynecologic cancer cell panel viability, ATPlite luminescence, 48 h, control line for the selectivity index; series mostly up to 57.5 µM
Procedure, shortened: as §2

[9] = test system: JEG-3; assay: as above; details: Gynecologic cancer cell panel viability, ATPlite luminescence, 48 h; series mostly up to 57.5 µM
Procedure, shortened: as §2

[10] = test system: OV90; assay: as above; details: Gynecologic cancer cell panel viability, ATPlite luminescence, 48 h; series mostly up to 57.5 µM
Procedure, shortened: as §2

[11] = test system: PA-1; assay: as above; details: Gynecologic cancer cell panel viability, ATPlite luminescence, 48 h; series mostly up to 57.5 µM
Procedure, shortened: as §2

[12] = test system: SKOV3; assay: as above; details: Gynecologic cancer cell panel viability, ATPlite luminescence, 48 h; series mostly up to 57.5 µM
Procedure, shortened: as §2

[13] = test system: Tov-21-G; assay: as above; details: Gynecologic cancer cell panel viability, ATPlite luminescence, 48 h; series mostly up to 57.5 µM
Procedure, shortened: as §2

[14] = test system: Tov112D; assay: as above; details: Gynecologic cancer cell panel viability, ATPlite luminescence, 48 h; series mostly up to 57.5 µM
Procedure, shortened: as §2

COc1cc(/C=C/C(=O)O)ccc1O[C@@H]1O[C@H](CO)[C@@H](O)[C@H](O)[C@H]1O[C@@H]1OC[C@](O)(CO)[C@H]1O
inactive: outcome [1] inactive [at 17.4 µM] | outcome [2] inactive [at 17.4 µM] | Potency [3] | Potency [4] | outcome [5] | Potency [6] | Potency [7] | Potency [8] | Potency [9] | Potency [10] | Potency [11] | Potency [12] | Potency [13] | Potency [14]

Cc1occc(=O)c1O[C@@H]1O[C@H](CO)[C@@H](O)[C@H](O)[C@H]1O
inactive: outcome [1] | outcome [2] | Potency [3] | Potency [4] | outcome [5] | Potency [6] | Potency [7] | Potency [8] | Potency [9] | Potency [10] | Potency [11] | Potency [12] | Potency [13] | Potency [14]

C=C1C(=O)OC[C@H]2C(C(=O)O)=CC3CC(C)(C)C[C@@]132 (stereo partly drawn)
inactive: outcome [1] | outcome [2] | Potency [3] | Potency [4] | outcome [5] | Potency [6] | Potency [7] | Potency [8] | Potency [9] | Potency [10] | Potency [11] | Potency [12] | Potency [13] | Potency [14]

CC(C)Oc1ccc(-c2nc(-c3cccc4c3CCC4NCCC(=O)O)no2)cc1C#N (stereo not drawn)
inactive: outcome [1] | outcome [2] | Potency [3] | Potency [4] | outcome [5] | Potency [6] | Potency [7] | Potency [8] | Potency [9] | Potency [10] | Potency [11] | Potency [12] | Potency [13] | Potency [14]

CC1CCC2(C(=O)O)CCC3(C)C(=CCC4C5(C)CCC(O)C(C)(C(=O)O)C5CCC43C)C2C1(C)O (stereo not drawn)
inactive: outcome [1] inactive [at 17.4 µM] | outcome [2] inactive [at 17.4 µM] | Potency [3] | Potency [4] | outcome [5] | Potency [6] | Potency [7] | Potency [8] | Potency [9] | Potency [10] | Potency [11] | Potency [12] | Potency [13] | Potency [14]

CC(=C\C(C)O)/C=C(\C)C(=O)CC1CC(CC(N)=O)CC(=O)O1 (stereo not drawn)
inactive: outcome [1] | outcome [2] | Potency [3] | Potency [4] | outcome [5] | Potency [6] | Potency [7] | Potency [8] | Potency [9] | Potency [10] | Potency [11] | Potency [12] | Potency [13] | Potency [14]

CC(=O)OC1C(CO)OC(O[C@H]2[C@H](OC(=O)[C@]34CCC(C)(C)C[C@H]3C3=CCC5[C@@]6(C)CC[C@H](O[C@@H]7O[C@H](C(=O)O)[C@@H](O)[C@H](O[C@@H]8OC[C@@H](O)[C@H](O)[C@H]8O)[C@H]7O[C@@H]7O[C@H](CO)[C@H](O)[C@H](O)[C@H]7O)[C@@](C)(C=O)C6CC[C@@]5(C)[C@]3(C)C[C@H]4O)O[C@H](C)[C@H](OC3OC(C)C(OC4OCC(O)C(O)C4O)C(O)C3O)[C@@H]2O)C(O)C1O (stereo partly drawn)
inactive: outcome [1] inactive [at 9.27 µM] | outcome [2] inactive [at 9.27 µM] | activity change, negative = cytotoxicity [3] 12.2% [at 6.55 µM] | activity change, negative = cytotoxicity [4] -15% [at 6.55 µM] | activity change, negative = cytotoxicity [5] 7.74% [at 6.55 µM] | activity change, negative = cytotoxicity [6] -0.286% [at 6.55 µM] | activity change, negative = cytotoxicity [7] -1.51% [at 6.55 µM] | activity change, negative = cytotoxicity [8] 1.03% [at 6.55 µM] | activity change, negative = cytotoxicity [9] 3.7% [at 6.55 µM] | activity change, negative = cytotoxicity [10] -0.616% [at 6.55 µM] | activity change, negative = cytotoxicity [11] 13.7% [at 6.55 µM] | activity change, negative = cytotoxicity [12] 33.2% [at 6.55 µM] | activity change, negative = cytotoxicity [13] 2.01% [at 6.55 µM] | activity change, negative = cytotoxicity [14] 5.09% [at 6.55 µM]

C[C@]12CCC[C@](C)(C(=O)O)C1[C@@H](O)[C@@H](O)C13CC(CCC12)C(CO)(O[C@@H]1O[C@H](CO)[C@@H](O)[C@H](O)[C@H]1O)C3 (stereo partly drawn)
inactive: outcome [1] inactive [at 17.4 µM] | outcome [2] inactive [at 17.4 µM] | Potency [3] | Potency [4] | outcome [5] | Potency [6] | Potency [7] | Potency [8] | Potency [9] | Potency [10] | Potency [11] | Potency [12] | Potency [13] | Potency [14]

C=C1C(O)C(O)C2(CC3C(C)=CCC4C(C)(C(=O)O)CCCC34C)OC2C1O (stereo not drawn)
inactive: outcome [1] | outcome [2] | Potency [3] | Potency [4] | outcome [5] | Potency [6] | Potency [7] | Potency [8] | Potency [9] | Potency [10] | Potency [11] | Potency [12] | Potency [13] | Potency [14]

C/C(=C\CCC1(C)C2CC3C(C2)C31C)C(=O)O (stereo not drawn)
inactive: outcome [1] | outcome [2] | Potency [3] | Potency [4] | outcome [5] | Potency [6] | Potency [7] | Potency [8] | Potency [9] | Potency [10] | Potency [11] | Potency [12] | Potency [13] | Potency [14]

C/C=C/C=C/C(O)=C1/C(=O)[C@]2(C)C(=O)[C@@](C)(O)[C@H]1[C@H]([C@@]1(C)OC(=O)C(C)=C1O)[C@H]2C(=O)CC/C=C/C
inactive: outcome [1] inactive [at 17.4 µM] | outcome [2] inactive [at 17.4 µM] | Potency [3] | Potency [4] | outcome [5] | Potency [6] | Potency [7] | Potency [8] | Potency [9] | Potency [10] | Potency [11] | Potency [12] | Potency [13] | Potency [14]

C[C@H]1[C@H](C)C[C@@H](C(=O)O)C2CC[C@]3(C)C(=CC[C@@H]4[C@@]5(C)CC[C@H](O)C(C)(C)[C@@H]5CC[C@]43C)[C@@H]21 (stereo partly drawn)
inactive: outcome [1] | outcome [2] | Potency [3] | Potency [4] | outcome [5] | Potency [6] | Potency [7] | Potency [8] | Potency [9] | Potency [10] | Potency [11] | Potency [12] | Potency [13] | Potency [14]

Source: PubChem BioAssay (NCATS)
